Experimental data taken from PubChem BioAssay (Tox21).
Results filed as inconclusive are left out. A structure can be active in one record and inactive in another. Active and inactive are the calls of the source. Calls follow the shape of the full dose curve.

Test: qHTS assay to identify small molecule antagonists of the sonic hedgehog signaling (Shh) pathway (AID 1259369); also: nearly all actives have a fitted effect of over 45% in size
Details: NIH/3T3 Gli1-Luc reporter, Shh antagonist, luminescence 24 h; series mostly up to 92.4 µM
Source text: U.S. Tox21 Program National Center for Advancing Translational Sciences [NCATS] NIH Chemical Genomics Center [NCGC] U.S. Environmental Protection Agency [EPA] National Institutes of Environmental Health Sciences [NIEHS] National Toxicology Program [NTP] U.S. Food and Drug Administration [FDA] Tox21 Assay Overview: The sonic hedgehog (Shh) pathway is essential for normal embryonic development. Dysregulation of the Shh pathway can cause severe developmental defects in organs. Therefore chemicals that interfere with the pathway are potential developmental toxicants. A cell line designated 3T3Gli1-Luc (DMB/OARSA/CFSAN/FDA, Laurel, MD), a NIH/3T3 derived clone containing stably integrated Gli1-Luc reporter is used to detect chemical interference of the Shh pathway, by changes in the expression of the firefly Luc gene under the control of the Gli1 transcriptional response element. This cell line was used to screen Tox21 libraries for identifying and prioritizing the potential developmental toxicants that interfere Shh pathway. Conditioned medium-stimulated mode was used to screen for chemicals inhibiting Shh signaling.
Tox21 Assay Protocol Summary: 3T3 Gli1-Luc cells were dispensed at 2,000 per well in 5uL of culture medium into white solid bottom 1536-well plates (Greiner Bio-One, Monroe, NC) using a Multidrop Combi (Thermo Scientific, Waltham, MA) dispenser. The assay plates were incubated at 37 C and 5% CO2 for 4hr, and then 23nL of compounds dissolved in DMSO and positive control were transferred using a Pintool station (Wako, San Diego, CA). The compound transfer was followed by the addition of 1ul conditioned medium or assay buffer using two separate tips of Flying Reagent Dispenser (FRD, Aurora Discovery, San Diego, CA). The assay plates were incubated at 37C and 5% CO2 for 24hr. For luciferase read, 4uL of Amplite Luciferase reporter gene assay reagent (AAT Bioquest, Inc. Sunnyvale, CA) was added to each well of the assay plates using FRD and incubated at room temperature for 30min. The luminescence signal was measured using a ViewLux plate reader (Perkin Elmer, Shelton, CT).
Potency is read from the fitted curve at half-maximal effect.

Structure (SMILES) | Potency
COC12CC[C@@]3(C[C@@H]1C(C)(O)C(C)(C)C)[C@H]1Cc4ccc(O)c5c4[C@@]3(CCN1CC1CC1)[C@H]2O5 (stereo not given in full) | 4.82 µM (active)
CSCCCN=C=S | inactive
C=CCC1=C(C)C(OC(=O)C2C(C=C(C)C)C2(C)C)CC1=O (stereo not given) | 16.3 µM (active)
C[C@@H]1CC[C@@]2(OC1)O[C@H]1[C@@H](O)[C@H]3[C@@H]4CC[C@H]5C[C@@H](O[C@@H]6O[C@H](CO)[C@H](O[C@@H]7O[C@H](CO)[C@@H](O)[C@H](O[C@@H]8OC[C@@H](O)[C@H](O)[C@H]8O)[C@H]7O[C@@H]7O[C@H](CO)[C@@H](O)[C@H](O[C@@H]8O[C@H](CO)[C@@H](O)[C@H](O)[C@H]8O)[C@H]7O)[C@H](O)[C@H]6O)[C@H](O)C[C@]5(C)[C@H]4CC[C@]3(C)[C@H]1[C@@H]2C | 1.15 µM (active)
CN(C)S(=O)(=O)N(SC(F)(Cl)Cl)c1ccccc1 | 2.17 µM (active)
CC(C)(c1ccc(O)c(-c2ccccc2)c1)c1ccc(O)c(-c2ccccc2)c1 | 12.2 µM (active)
N#Cc1ccc(O)cc1 | inactive
Nc1ccc([N+](=O)[O-])cc1Cl | inactive
OC(Cc1ccccc1Cl)(Cn1cncn1)C1(Cl)CC1 (stereo not given) | 12.2 µM (active)
BrCC(Br)c1ccccc1 (stereo not given) | inactive
O=C(O)COc1nc(Cl)c(Cl)cc1Cl | inactive
CC(C)CCCCCOC(=O)c1ccccc1C(=O)OCCCCCC(C)C | 17 µM (active)
O=[N+]([O-])c1cc([N+](=O)[O-])c2ccccc2c1 | 1.22 µM (active)
CC(=O)[O-].CC(=O)[O-].O.O.[Cd+2] | 1.07 µM (active)
C[C@@H]1O[C@@H](O[C@@H]2C=C3CC[C@@H]4[C@H](CC[C@]5(C)[C@@H](c6ccc(=O)oc6)CC[C@]45O)[C@@]3(C)CC2)[C@H](O)[C@H](O)[C@H]1O | 16.8 µM (active)
Cc1cccc(OP(=O)(Oc2cccc(C)c2)Oc2cccc(C)c2)c1 | inactive
[CH3][Hg][Cl] | 34.3 µM (active)
SCc1ccco1 | 61.1 µM (active)
CCCN(CC)CC1COC2(CCC(C(C)(C)C)CC2)O1 (stereo not given) | inactive
O=CC(Br)(Br)Br | 24.3 µM (active)

Structure (SMILES) | Potency
O=C(O)c1cc[c]([Hg][Cl])cc1 | 1.72 µM (active)
Oc1ccccc1Br | inactive
ClC(Cl)=C(c1ccc(Cl)cc1)c1ccc(Cl)cc1 | inactive
O=[N+]([O-])O.O=[N+]([O-])O.[Cd] | 1.72 µM (active)
O=[N+]([O-])c1cc(C(F)(F)F)c(Cl)c([N+](=O)[O-])c1Cl | 4.86 µM (active)
Clc1ccc(C(c2ccc(Cl)cc2)C(Cl)(Cl)Cl)cc1 | 27.5 µM (active) and inactive
CCc1cc(C)cc(CC)c1-c1c(OC(=O)C(C)(C)C)n2n(c1=O)CCOCC2 | inactive
ClC1=C(Cl)C2(Cl)C3C(Cl)C(Cl)CC3C1(Cl)C2(Cl)Cl (stereo not given) | inactive
Cc1cc(N=Nc2ccccc2C)ccc1N | 19.3 µM (active) and inactive
CC(C)OC(=O)C(O)(c1ccc(Cl)cc1)c1ccc(Cl)cc1 | 54.5 µM (active)
S=C(SSC(=S)N1CCCCC1)N1CCCCC1 | 5.96 µM (active)
CN(CCCC(=O)c1cccnc1)N=O | inactive
Nc1ccccc1C(=O)OC/C=C/c1ccccc1 | inactive
Oc1ccc(C2(c3ccc(O)cc3)CCCCC2)cc1 | 46 µM (active)
C=CC(=O)N(C)C | inactive
C=CC(=O)OCC(COC(=O)C=C)(COC(=O)C=C)COC(=O)C=C | 6.86 µM (active)
BrC(Br)Br | inactive
O=C(NC(=O)c1c(F)cccc1F)Nc1cc(Cl)c(OC(F)(F)C(F)F)c(Cl)c1 | inactive
CCCCCCCCCCCCCN1CC(C)OC(C)C1 (stereo not given) | inactive
ClCc1ccccc1CCl | inactive
